Source: PubChem BioAssay (The Scripps Research Institute Molecular Screening Center)
GPR151 activ: activators of human GPR151, primary screen, cell-based, PathHunter beta-arrestin, luminescence; activation, % at 11.2 µM; AID 1508602, 2020; G-protein coupled receptor 151 (Homo sapiens), Q8TDV0; PathHunter beta-arrestin GPR151 cells; 650,000 tested, 1% active; in the data active means activation above about 4.9%;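 further: 0% = median of compound wells and 100% = cells with positive control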
Target sequence (Q8TDV0 whole entry, looked up): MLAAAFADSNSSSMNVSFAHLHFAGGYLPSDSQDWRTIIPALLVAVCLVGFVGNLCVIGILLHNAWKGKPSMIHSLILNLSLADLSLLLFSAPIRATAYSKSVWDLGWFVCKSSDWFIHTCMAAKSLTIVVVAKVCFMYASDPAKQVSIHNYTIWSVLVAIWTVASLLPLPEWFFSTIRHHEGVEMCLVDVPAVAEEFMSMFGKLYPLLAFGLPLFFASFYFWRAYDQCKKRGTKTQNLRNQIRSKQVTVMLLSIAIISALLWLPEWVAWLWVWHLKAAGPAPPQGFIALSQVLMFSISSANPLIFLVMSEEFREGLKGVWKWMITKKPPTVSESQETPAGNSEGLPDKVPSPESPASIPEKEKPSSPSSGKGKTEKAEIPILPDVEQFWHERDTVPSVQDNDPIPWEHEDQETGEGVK
MITF primary: MITF inhibitors, primary screen, biochemical, AlphaScreen, human; AlphaScreen MITF homodimerization, bead proximity signal; Microphthalmia-associated transcription factor (Homo sapiens), O75030; 650,000 tested, 0.91% active; inhibition, % at 2.6 µM; in the data active means inhibition above about 50%;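 further: 0% = vehicle wells with protein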
TEAD-YAP inh: TEAD-YAP interaction inhibition, primary screen, TEAD-YAP interaction inhibitor project, luminescence, HEK-TIYL cells; AID 1259422, 2018; inhibition, % at 9.12 µM; 640,000 tested, 1.4% active; TEAD-Gal4/YAP UAS-luciferase luminescence; in the data active means inhibition above about 32%;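 further: 0% = median of test compound wells and 100% = reference inhibitor wells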
FBW7 activator: FBW7 E3 ligase activators, primary screen, biochemical, AlphaScreen, human; normalized activity (activation), % at 26.1 µM; 650,000 tested, 0.13% active; AlphaScreen FBW7–phospho-cyclin E peptide binding, activator screen; AID 1259310, 2017; in the data active means normalized activity above about 1.9%;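 further: purified mutant Fbw7 with reduced substrate affinity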
Numbers without * were called inactive. Hits are enriched below; roughly 3.4% of the tested compounds scored in any of these assays.

SMILES	GPR151 activ	MITF primary	TEAD-YAP inh	FBW7 activator
Cc1cc(C)cc(OCC(=O)OCc2c(C)noc2C)c1	2	9	-1	0
O=[N+]([O-])c1ccc(N2CCCC2)cc1N1CCc2ccccc2C1	0	-12	73*	0
CC1CCCN(C(=O)c2ccc3c(=O)n(CC4CCCO4)c(=S)[nH]c3c2)C1 (stereo not drawn)	-1	-2	6	0
CCC(C)NC(=O)C(Cc1ccccc1)NS(=O)(=O)c1cccs1 (stereo not drawn)	-1	-8	1	0
Cc1cc(C)n(-c2ccc(C(=O)OCC(=O)c3ccccc3)cc2)n1	1	0	2	0
O=C(Nc1ccc(Cl)c(C(=O)O)c1)c1ccco1	-4	-3	1	1
COC(=O)c1ccccc1NC(=O)CCS(=O)(=O)c1ccc(OC)cc1	2	5	-9	0
O=C(Nc1ccc(F)cc1)c1ccc2c(c1)OCCO2	-7	-1	59*	0
CC(C)(C)C(=O)[C@H]1[C@H](c2ccccc2)C(C#N)(C#N)[C@@H]2c3ccccc3C=CN21	1	-1	-2	0
CCCN(CCC)c1ncnc(N)c1[N+](=O)[O-]	-2	-11	61*	0
N[C@H](Cc1cccc(C(F)(F)F)c1)c1nc2ccc(-c3cn[nH]c3)cc2c(=O)[nH]1	-2	4	19	-1
C=C(Cl)CSc1nnc(CCNC(C)=O)n1-c1ccc(OC)cc1	0	2	16	0
O=c1c2cnn(-c3ccccc3)c2nnn1Cc1cccnc1	0	14	1	1.9*
Cc1[nH]n(-c2ccccc2)c(=O)c1/C=N/NC(C)(C)C	-1	-17	0	-1
CN(C(=O)c1cccc2ncccc12)c1nc2c(s1)CCc1occc1-2	0	12	-7	7.5*
CC(C)Cn1c(=O)[nH]c2nc(-c3cnn(C)c3)cnc21	0	11	0	0
Oc1ccccc1/C=N/c1ccnn1-c1ccccc1	-9	9	32*	0
Cc1nn(-c2ccccc2)c2c1C(c1ccccc1Cl)C(C#N)=C(N)O2 (stereo not drawn)	-2	18	-4	-1
NC(=S)NNC(=O)CCn1c2ccccc2c2ccccc21	-2	15	1	1
COc1ccc(OC)c(C2C(C#N)=C(N)Oc3c2ccc2ccccc32)c1 (stereo not drawn)	-2	5	51*	0
Cc1ccc(NC(=O)CC2Sc3ccccc3NC2=O)c(C)c1 (stereo not drawn)	0	7	16	0
Nc1nnnn1/N=C/c1c[nH]c2ccccc12	0	14	-15	1
COc1ccc(-c2nc(N)c3ncn(-c4ccccc4)c3n2)cn1	0	-3	-4	0
COc1cc(CC(=O)N2CCC3(CC2)OCc2ccccc2O3)cc(OC)c1OC	1	6	38*	0
COc1cc2nc(Oc3ccccc3)nc(Nc3cc(OC)c(OC)c(OC)c3)c2cc1OC	5	10	56*	0
SMILES	GPR151 activ	MITF primary	TEAD-YAP inh	FBW7 activator
COC(=O)c1cc(S(=O)(=O)NCc2ccccc2Cl)c[nH]1	0	13	0	0
CCOc1ccc(NC(=O)C(=O)NCN(C(=O)CCl)c2ccccc2)cc1	-1	18	47*	0
CCN1/C(=C/c2ccc3cc(C)ccc3[n+]2CC)Sc2c(C)cc(C)cc21	0	5	73*	0
CCN1/C(=C/c2ccc3ccc(C)cc3[n+]2C)Sc2ccccc21	2	20	90*	0
CCCSC1=C(C#N)C(c2ccc3c(c2)OCO3)CC(=O)N1 (stereo not drawn)	-1	1	-6	0
CC(C)n1cnc2c(NCc3nc4ccccc4[nH]3)nc(Nc3cccnc3)nc21	-2	9	86*	0
Cn1c(SCC(N)=O)nnc1-c1cccc([N+](=O)[O-])c1	-1	-10	-8	0
Cc1ccc2nc(-c3cccc(Br)c3)cn2c1	-7	30	85*	0
Cc1ccnc(NC(c2ccc3cccnc3c2O)c2sccc2C)c1 (stereo not drawn)	0	22	30	-1
CCS(=O)(=O)N1CCN(Cc2ccc(OC)c(Br)c2)CC1	1	44	7	0
CC(C)C(NC(=O)OC(C)(C)C)C(=O)N1CCCC1C(N)=O (stereo not drawn)	-1	9	9	2.0*
O=C(Cc1ccc([N+](=O)[O-])cc1)OCC(=O)c1ccc2ccccc2c1	1	20	46*	0
Cc1cccc(-n2ncc3c(Nc4cccc5ccccc45)ncnc32)c1	-1	19	32*	0
COc1ccc(NS(=O)(=O)c2ccc3c(c2)OC(C)CN3C(C)=O)cc1OC (stereo not drawn)	-2	5	40*	0
CC(C)(C)c1ccc(C(=O)Nc2cccc3c(=O)[nH][nH]c(=O)c23)cc1	-1	-7	76*	0
COCCNc1ccnc2c(-c3ccc4c(c3)OCO4)cnn12	-2	10	51*	0
CCC(=O)NC(c1ccc(N(C)C)cc1)c1ccc2cccnc2c1O (stereo not drawn)	0	35	69*	-2
COc1ccc2cc3c(N)nn(C(=O)c4cc(OC)c(OC)c(OC)c4)c3nc2c1	0	19	51*	0
O=C1C(=O)N(Cc2ccc(Br)cc2)c2ccc([N+](=O)[O-])cc21	0	-14	33*	0
COc1cccc(CC2(CO)CCCN(Cc3cc(OC)c(OC)c(OC)c3)C2)c1 (stereo not drawn)	-1	-2	1	0
COc1ccccc1-n1nc(C(=O)NCCN2CCCC2)c2ccccc2c1=O	0	-4	1	0
COc1cc(/C=C/C(=O)N2CCC=CC2=O)cc(OC)c1OC	-2	-9	78*	0
Nc1ncc(-c2cccc(F)c2)nc1NCc1ccncc1	-2	12	-8	1.9*
CC(C)(C)NC(=O)CSc1nc(-c2ccccc2)cs1	2	-19	62*	0
O=C(Nc1nnc(-c2ccc(Cl)s2)o1)c1cc(=O)c2ccccc2o1	3	6	0	0
SMILES	GPR151 activ	MITF primary	TEAD-YAP inh	FBW7 activator
CC(C)N(CCNc1nc(Nc2ccccn2)nc2c1ncn2-c1ccsc1)C(C)C	-2	1	28	0
NC(=S)N/N=C/c1cc(Cl)cc(Cl)c1O	0	37	7	-3
COc1ccc(C(=O)Nn2c(SCC(=O)NCC3CCCO3)nc3ccccc3c2=O)cc1 (stereo not drawn)	-1	-4	84*	0
CSc1ccccc1N=CC1=C(O)CC(c2ccccc2)CC1=O (stereo not drawn)	0	13	5	0
Cc1ccc(-c2cnc3ccc(NCc4ccc5c(c4)OCO5)nn23)cc1	0	8	48*	0
COc1ccc(C2OC2C(=O)c2ccccc2)cc1 (stereo not drawn)	-1	-11	-23	0
Cc1nc(C)c(C(=O)N2CCN(Cc3csc(-c4ccccc4)n3)CC2)s1	1	1	40*	0
Cc1cc(C(=O)COC(=O)c2cccc(N(C)C)c2)c(C)n1CC1CCCO1 (stereo not drawn)	0	20	38*	0
OCCCNc1ncnc2sccc12	3	-4	5	0
COc1cccc(C2=CC(c3cc(Br)ccc3F)n3nnnc3N2)c1 (stereo not drawn)	2	4	46*	0
Nc1nc(SCC(=O)Nc2ccccc2OC(F)F)n[nH]1	1	18	7	0
